For assay [1], the target named is human Peroxisome Proliferator-activated Receptor delta (PPARd), PPARD (gene 5467) (UniProt Q03181). Description: ATG_PPARd_TRANS: Attagene TRANS-FACTORIAL HepG2 Assay for human Peroxisome Proliferator-activated Receptor delta (PPARd) (AID 2283002; active = hit-call score of the fitted dose curve at least 0.9, where 1 is the maximum). In short, it runs like this: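 Read-out is induced reporter mRNA, quantified by RT-PCR with fluorescent labelling and capillary electrophoresis after 24 h dosing. Cells are HepG2 transiently carrying multiple GAL4-UAS reporter units driven by exogenous NR-GAL4 chimeras; DMSO serves as baseline.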
Sequence of human Peroxisome Proliferator-activated Receptor delta (PPARd), PPARD (gene 5467) (Q03181 whole entry, looked up, the tested form may be a part): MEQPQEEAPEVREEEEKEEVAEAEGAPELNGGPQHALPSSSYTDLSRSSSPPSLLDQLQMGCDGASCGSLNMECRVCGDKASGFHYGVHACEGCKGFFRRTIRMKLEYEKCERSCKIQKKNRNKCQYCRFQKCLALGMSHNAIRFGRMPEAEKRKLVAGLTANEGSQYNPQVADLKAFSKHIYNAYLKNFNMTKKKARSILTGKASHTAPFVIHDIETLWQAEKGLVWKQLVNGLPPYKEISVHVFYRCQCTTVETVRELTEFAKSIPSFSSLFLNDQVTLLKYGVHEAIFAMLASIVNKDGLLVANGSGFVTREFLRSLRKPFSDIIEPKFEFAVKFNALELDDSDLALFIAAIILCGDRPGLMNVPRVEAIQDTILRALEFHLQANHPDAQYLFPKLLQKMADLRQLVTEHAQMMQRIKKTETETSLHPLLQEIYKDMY

Read-out in assay [2]: Intercellular Adhesion Molecule 1 (ICAM1), ICAM1 (gene 3383)
The experiment in a line: BSK_3C_ICAM1: BioMAP Diversity Plus: 3C Assay for Intercellular Adhesion Molecule 1 (ICAM1) Biomarker Activity (AID 2283003). The note with it: primary human endothelial cells (HUVEC); actives raise or lower the signal. In short, it runs like this: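 Chemicals are dosed onto primary human umbilical vein endothelium (3C system). After 24 h, ICAM-1 is measured by ELISA, and responses are fitted bidirectionally relative to DMSO.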

The target in assay [3] is human Retinoic Acid Receptor beta (RARb), RARB (gene 5915) (UniProt P10826). The experiment in a line: ATG_RARb_TRANS: Attagene TRANS-FACTORIAL HepG2 Assay for human Retinoic Acid Receptor beta (AID 2283004; active = hit-call score of the fitted dose curve at least 0.9, where 1 is the maximum). In short, it runs like this:
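Transient transfection of HepG2 with multiple reporter units → chemical dosing, 24 h → total RNA isolation → RT with oligo(dT) → reporter-specific PCR, 6-FAM primer extension, HpaI digest → capillary electrophoresis. Positive direction vs DMSO control.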

The target in assay [4] is Retinoic acid receptor alpha (Homo sapiens) (UniProt P10276). Description: ATG_RARa_TRANS: Attagene TRANS-FACTORIAL HepG2 Assay for human Retinoic Acid Receptor alpha (RARa) (AID 2283005; active = hit-call score of the fitted dose curve at least 0.9, where 1 is the maximum). In short, it runs like this: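 Reporter transcripts, measured by RT-PCR with fluorescent labeling and capillary electrophoresis after 24 h dosing, reflect activity of an exogenous human RARa–GAL4 fusion in transiently transfected HepG2. Fitted for increase relative to DMSO.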

Assay [5] is described as follows: BSK_3C_Proliferation: Cell Proliferation Assessment in the BioMAP Diversity Plus: 3C Assay (AID 2283006). The note with it: primary human endothelial cells (HUVEC). In short, it runs like this:
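Cells (human umbilical vein endothelial, sub-confluent) receive test chemical; after 48 h they are fixed in 10% trichloroacetic acid, stained with 0.1% SRB and read at 560 nm. Activity is referenced to DMSO, fitting increases and decreases.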

The target of assay [6] is Nuclear receptor subfamily 1 group I member 2 (Homo sapiens) (UniProt O75469). The experiment in a line: ATG_PXR_TRANS: Attagene TRANS-FACTORIAL HepG2 Assay for human Pregnane X Receptor (PXR) (AID 2283008; active = hit-call score of the fitted dose curve at least 0.9, where 1 is the maximum). In short, it runs like this:
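Transient HepG2 transfectants carrying multiplexed reporter transcription units; PXR activity read through a Gal4 chimera. 24 h exposure. RT-PCR/CE fluorescence; upward curve fit referenced to DMSO.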

Assay [7] deals with human Retinoic Acid Receptor gamma (RARg), RARG (gene 5916) (UniProt P13631). Description: ATG_RARg_TRANS: Attagene TRANS-FACTORIAL HepG2 Assay for human Retinoic Acid Receptor gamma (RARg) (AID 2283009; active = hit-call score of the fitted dose curve at least 0.9, where 1 is the maximum). In short, it runs like this:
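TRANS format measured activity of exogenous NR-GAL4 fusion (RARg) in transfected HepG2 liver cells after 24 h dosing. Induced reporter RNA was detected by RT-PCR/capillary electrophoresis fluorescence, analysed in the positive direction against DMSO.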

The target in assay [8] is human RAR-related Orphan Receptor beta (RORb), RORB (gene 6096) (UniProt Q92753). Description: ATG_RORb_TRANS: Attagene TRANS-FACTORIAL HepG2 Assay for human RAR-related Orphan Receptor beta (RORb) (AID 2283010; active = hit-call score of the fitted dose curve at least 0.9, where 1 is the maximum). In short, it runs like this:
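Transfect HepG2 with multiple GAL4-UAS reporter transcription units; dose chemicals for 24 h; isolate RNA, reverse-transcribe and PCR-amplify reporter sequences; label, digest and resolve fragments by capillary electrophoresis; fit increases relative to DMSO.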

Assay [9] addresses human Retinoid X Receptor beta (RXRb), RXRB (gene 6257) (UniProt P28702). Description: ATG_RXRb_TRANS: Attagene TRANS-FACTORIAL HepG2 Assay for human Retinoid X Receptor beta (RXRb) (AID 2283013; active = hit-call score of the fitted dose curve at least 0.9, where 1 is the maximum). In short, it runs like this:
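Chimeric receptor-Gal4 activity was assessed in transiently transfected human HepG2 cells after 24 h exposure. Transcripts from GAL4-UAS reporters were quantified by fluorescent RT-PCR and capillary electrophoresis, with DMSO as negative control and baseline.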

Assay [10] addresses human Thyroid Receptor alpha (THRa1), THRA (gene 7067) (UniProt P10827). The experiment in a line: ATG_THRa1_TRANS: Attagene TRANS-FACTORIAL HepG2 Assay for human Thyroid Receptor alpha (THRa1) (AID 2283014; active = hit-call score of the fitted dose curve at least 0.9, where 1 is the maximum). In short, it runs like this:
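Reporter transcript induction, read by capillary electrophoresis of 6-FAM-labelled RT-PCR products, reflects activity of a transfected THRa1-Gal4 fusion in HepG2 liver cells. Cells were dosed for 24 h; activity was fitted in the positive direction against DMSO.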

Read-out in assay [11]: E-selectin (Homo sapiens) (UniProt P16581)
The experiment in a line: BSK_3C_Eselectin: BioMAP Diversity Plus: 3C Assay for Eselectin Biomarker Activity (AID 2283015).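 As to outcome: cell surface E-selectin protein quantified by ELISA 24 h after dosing.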 The note with it: primary human endothelial cells (HUVEC); actives raise or lower the signal. In short, it runs like this:
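ELISA read-out of E-selectin on endothelial monolayers after 24 h chemical treatment. Human umbilical vein primary cells served as the system, with DMSO defining baseline activity for bidirectional fitting.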

Read-out in assay [12]: Interleukin-1 alpha (IL1a), IL1A (gene 3552)
The experiment in a line: BSK_BE3C_IL1a: BioMAP Diversity Plus: BE3C Assay for Interleukin-1 alpha (IL1a) Biomarker Activity (AID 2283016). The note with it: primary human bronchial epithelial cells; actives raise or lower the signal. In short, it runs like this:
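Signal from IL-1a ELISA, taken 24 h after chemical dosing of human bronchial epithelial cells, is compared with DMSO as baseline using bidirectional curve fitting.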

Read-out in assay [13]: Monocyte Chemoattractant Protein-1 (MCP1), CCL2 (gene 6347)
The experiment in a line: BSK_3C_MCP1: BioMAP Diversity Plus: 3C Assay for Monocyte Chemoattractant Protein-1 (MCP1) Biomarker Activity (AID 2283017). To be noted: primary human endothelial cells (HUVEC); actives raise or lower the signal. In short, it runs like this: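 ELISA read-out of MCP-1 from human umbilical vein endothelial cell cultures harvested 24 h post-dosing. Gain or loss of signal was fitted relative to DMSO.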

Read-out in assay [14]: Monocyte Chemoattractant Protein-1 (MCP1), CCL2 (gene 6347)
The experiment in a line: BSK_4H_MCP1: BioMAP Diversity Plus: 4H Assay for Monocyte Chemoattractant Protein-1 (MCP1) Biomarker Activity (AID 2283018). The note with it: primary human endothelial cells (HUVEC); actives raise or lower the signal. In short, it runs like this: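 Endothelial cells from umbilical vein were treated with test chemical, then after 24 h MCP-1 levels were quantified by ELISA; endpoint values came from bidirectional fitting with DMSO as baseline of activity.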

Read-out in assay [15]: Human Leukocyte Antigen - DR isotype (HLADR), HLA-DRA (gene 3122)
The experiment in a line: BSK_3C_HLADR: BioMAP Diversity Plus: 3C Assay for Human Leukocyte Antigen - DR isotype (HLADR) Biomarker Activity (AID 2283019). The note with it: primary human endothelial cells (HUVEC); actives raise or lower the signal. In short, it runs like this: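 ELISA readout of surface HLA-DR on human umbilical vein endothelium, taken 24 h after chemical treatment. Gain- and loss-of-signal were both fitted relative to DMSO.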

Read-out in assay [16]: Interleukin-8 (IL8), CXCL8 (gene 3576)
The experiment in a line: BSK_3C_IL8: BioMAP Diversity Plus: 3C Assay for Interleukin-8 (IL8) Biomarker Activity (AID 2283020). The note with it: primary human endothelial cells (HUVEC); actives raise or lower the signal. In short, it runs like this: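 Endothelial primary cells of human umbilical vein origin are dosed with chemical; after 24 h the IL-8 biomarker is measured by ELISA, and concentration–response is fitted in both directions versus DMSO.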

Read-out in assay [17]: Monokine induced gamma interferon (MIG), CXCL9 (gene 4283)
The experiment in a line: BSK_3C_MIG: BioMAP Diversity Plus: 3C Assay for Monokine induced gamma interferon (MIG) Biomarker Activity (AID 2283021).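 As to AC50: MIG protein level measured by immunoassay in the treated endothelial cultures.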 To be noted: primary human endothelial cells (HUVEC); actives raise or lower the signal. In short, it runs like this:
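Endothelial primary cells (human umbilical vein) are dosed with test chemical in the 3C system. MIG levels are measured by ELISA at 24 h and fitted in both directions relative to DMSO.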

Assay [18] concerns the target human Peroxisome Proliferator-activated Receptor alpha (PPARa), PPARA (gene 5465) (UniProt Q07869). The experiment in a line: ATG_PPARa_TRANS: Attagene TRANS-FACTORIAL HepG2 Assay for human Peroxisome Proliferator-activated Receptor alpha (PPARa) (AID 2283001; active = hit-call score of the fitted dose curve at least 0.9, where 1 is the maximum). In short, it runs like this:
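Reporter transcripts quantified by RT-PCR plus capillary electrophoresis after 24 h treatment, fitted upward relative to DMSO. Cells: human HepG2 transiently carrying multiple GAL4-UAS reporter units driven by NR-Gal4 chimeras.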

Assay [19] concerns the target Peroxisome proliferator-activated receptor gamma (Homo sapiens) (UniProt P37231). The experiment in a line: ATG_PPARg_TRANS: Attagene TRANS-FACTORIAL HepG2 Assay for human Peroxisome Proliferator-activated Receptor-gamma (PPARg) (AID 2283007; active = hit-call score of the fitted dose curve at least 0.9, where 1 is the maximum). In short, it runs like this:
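Multiplexed reporter transcription units in HepG2, 24 h dosing, reporter transcripts quantified by fluorescent RT-PCR and capillary electrophoresis. Increase over DMSO scored.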

Assay [20] addresses Retinoic acid receptor RXR-alpha (Homo sapiens) (UniProt P19793). The experiment in a line: ATG_RXRa_TRANS: Attagene TRANS-FACTORIAL HepG2 Assay for human Retinoid X Receptor alpha (RXRa) (AID 2283012; active = hit-call score of the fitted dose curve at least 0.9, where 1 is the maximum). In short, it runs like this:
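Measures exogenous chimeric NR-GAL4 activity in transfected HepG2 liver cells after 24 h of dosing. Induced reporter mRNA was detected by RT-PCR with capillary electrophoresis, and gain of signal was analysed against DMSO.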

Results filed as inconclusive are left out. Calls of active or inactive are those of the source. The calls were made as follows, unless noted: active = hit-call score of the fitted dose curve at least 0.9, where 1 is the maximum; inactive = score below 0.9.

Sequence of Nuclear receptor subfamily 1 group I member 2 (Homo sapiens) (O75469 whole entry, looked up, the tested form may be a part): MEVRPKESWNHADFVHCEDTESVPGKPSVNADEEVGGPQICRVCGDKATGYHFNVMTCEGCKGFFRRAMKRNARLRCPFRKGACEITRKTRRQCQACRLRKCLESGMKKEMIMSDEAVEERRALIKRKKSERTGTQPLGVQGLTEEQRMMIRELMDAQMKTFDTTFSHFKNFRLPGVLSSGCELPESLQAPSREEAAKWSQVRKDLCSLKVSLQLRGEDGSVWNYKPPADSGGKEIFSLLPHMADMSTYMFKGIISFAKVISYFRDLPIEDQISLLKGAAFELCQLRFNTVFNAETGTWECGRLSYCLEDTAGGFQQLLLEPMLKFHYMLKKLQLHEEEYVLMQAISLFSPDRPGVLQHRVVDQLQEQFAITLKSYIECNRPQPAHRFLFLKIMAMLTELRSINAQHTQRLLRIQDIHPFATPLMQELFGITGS
Sequence of human Peroxisome Proliferator-activated Receptor alpha (PPARa), PPARA (gene 5465) (Q07869 whole entry, looked up, the tested form may be a part): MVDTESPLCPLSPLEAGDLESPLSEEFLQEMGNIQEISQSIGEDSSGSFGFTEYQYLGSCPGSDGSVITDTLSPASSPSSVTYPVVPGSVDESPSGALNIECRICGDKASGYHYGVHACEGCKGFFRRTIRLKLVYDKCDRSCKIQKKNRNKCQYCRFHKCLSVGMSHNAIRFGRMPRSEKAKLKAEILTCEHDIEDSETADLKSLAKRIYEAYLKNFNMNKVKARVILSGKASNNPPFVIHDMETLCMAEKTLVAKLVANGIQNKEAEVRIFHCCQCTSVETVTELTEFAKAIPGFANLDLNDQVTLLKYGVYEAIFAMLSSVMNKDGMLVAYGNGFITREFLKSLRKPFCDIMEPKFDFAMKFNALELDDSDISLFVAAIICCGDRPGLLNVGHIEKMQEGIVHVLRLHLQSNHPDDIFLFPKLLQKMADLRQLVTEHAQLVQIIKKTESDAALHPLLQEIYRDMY
Sequence of human Thyroid Receptor alpha (THRa1), THRA (gene 7067) (P10827 whole entry, looked up, the tested form may be a part): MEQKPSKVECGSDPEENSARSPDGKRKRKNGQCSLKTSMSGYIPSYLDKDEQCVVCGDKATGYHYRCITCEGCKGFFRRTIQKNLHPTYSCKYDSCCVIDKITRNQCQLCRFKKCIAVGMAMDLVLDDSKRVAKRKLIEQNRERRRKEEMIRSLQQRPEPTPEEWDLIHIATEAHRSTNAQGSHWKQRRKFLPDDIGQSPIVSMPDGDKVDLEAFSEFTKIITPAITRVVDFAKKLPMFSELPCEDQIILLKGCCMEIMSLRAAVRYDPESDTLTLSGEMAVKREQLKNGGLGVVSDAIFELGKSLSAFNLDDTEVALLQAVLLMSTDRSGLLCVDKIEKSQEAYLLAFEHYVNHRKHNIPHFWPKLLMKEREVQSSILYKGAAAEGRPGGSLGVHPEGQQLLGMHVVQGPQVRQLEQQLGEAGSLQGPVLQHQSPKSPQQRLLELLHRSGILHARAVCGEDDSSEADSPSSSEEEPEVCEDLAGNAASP
Sequence of human Retinoid X Receptor beta (RXRb), RXRB (gene 6257) (P28702 whole entry, looked up, the tested form may be a part): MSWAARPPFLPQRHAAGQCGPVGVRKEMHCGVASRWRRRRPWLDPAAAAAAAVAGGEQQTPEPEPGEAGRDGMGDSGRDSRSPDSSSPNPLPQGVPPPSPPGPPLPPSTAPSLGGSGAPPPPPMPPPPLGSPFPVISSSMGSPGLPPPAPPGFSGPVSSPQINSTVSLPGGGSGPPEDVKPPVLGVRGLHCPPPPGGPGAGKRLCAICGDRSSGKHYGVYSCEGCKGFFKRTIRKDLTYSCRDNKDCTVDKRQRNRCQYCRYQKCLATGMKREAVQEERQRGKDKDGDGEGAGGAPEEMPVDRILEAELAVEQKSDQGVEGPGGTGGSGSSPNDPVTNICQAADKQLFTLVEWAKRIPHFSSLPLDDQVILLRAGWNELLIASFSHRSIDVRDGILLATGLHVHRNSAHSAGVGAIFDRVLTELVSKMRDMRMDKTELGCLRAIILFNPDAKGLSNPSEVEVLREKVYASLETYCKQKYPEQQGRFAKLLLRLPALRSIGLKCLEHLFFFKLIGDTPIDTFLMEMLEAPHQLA
Sequence of E-selectin (Homo sapiens) (P16581 whole entry, looked up): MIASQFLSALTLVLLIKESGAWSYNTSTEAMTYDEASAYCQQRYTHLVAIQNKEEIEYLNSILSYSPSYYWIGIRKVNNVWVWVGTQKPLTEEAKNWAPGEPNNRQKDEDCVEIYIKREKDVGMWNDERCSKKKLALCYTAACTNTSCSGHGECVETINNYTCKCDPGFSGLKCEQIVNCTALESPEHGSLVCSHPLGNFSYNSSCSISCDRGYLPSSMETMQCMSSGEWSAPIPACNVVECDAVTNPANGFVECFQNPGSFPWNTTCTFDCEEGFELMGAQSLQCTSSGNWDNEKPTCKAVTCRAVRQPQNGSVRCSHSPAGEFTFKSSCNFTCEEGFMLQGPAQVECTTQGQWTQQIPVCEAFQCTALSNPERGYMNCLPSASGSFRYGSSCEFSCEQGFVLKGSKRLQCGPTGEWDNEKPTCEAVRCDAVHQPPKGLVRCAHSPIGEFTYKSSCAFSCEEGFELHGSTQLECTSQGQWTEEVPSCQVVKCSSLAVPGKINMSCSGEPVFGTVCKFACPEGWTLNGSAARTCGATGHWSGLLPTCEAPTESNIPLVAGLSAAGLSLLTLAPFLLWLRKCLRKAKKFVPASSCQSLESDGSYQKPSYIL
Sequence of Peroxisome proliferator-activated receptor gamma (Homo sapiens) (P37231 whole entry, looked up): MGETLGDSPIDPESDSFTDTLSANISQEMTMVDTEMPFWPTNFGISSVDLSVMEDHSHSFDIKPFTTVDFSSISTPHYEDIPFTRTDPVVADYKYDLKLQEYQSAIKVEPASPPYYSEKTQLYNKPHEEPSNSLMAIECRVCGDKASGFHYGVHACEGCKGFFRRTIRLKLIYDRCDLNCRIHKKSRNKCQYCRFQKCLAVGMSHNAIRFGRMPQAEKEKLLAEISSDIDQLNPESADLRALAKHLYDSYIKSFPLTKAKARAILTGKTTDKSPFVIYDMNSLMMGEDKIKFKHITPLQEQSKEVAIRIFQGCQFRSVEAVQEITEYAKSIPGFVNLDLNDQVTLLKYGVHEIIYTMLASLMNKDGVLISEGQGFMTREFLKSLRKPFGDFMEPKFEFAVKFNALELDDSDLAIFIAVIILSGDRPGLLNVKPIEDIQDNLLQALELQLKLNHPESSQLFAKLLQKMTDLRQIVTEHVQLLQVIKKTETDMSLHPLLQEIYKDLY
Sequence of human RAR-related Orphan Receptor beta (RORb), RORB (gene 6096) (Q92753 whole entry, looked up, the tested form may be a part): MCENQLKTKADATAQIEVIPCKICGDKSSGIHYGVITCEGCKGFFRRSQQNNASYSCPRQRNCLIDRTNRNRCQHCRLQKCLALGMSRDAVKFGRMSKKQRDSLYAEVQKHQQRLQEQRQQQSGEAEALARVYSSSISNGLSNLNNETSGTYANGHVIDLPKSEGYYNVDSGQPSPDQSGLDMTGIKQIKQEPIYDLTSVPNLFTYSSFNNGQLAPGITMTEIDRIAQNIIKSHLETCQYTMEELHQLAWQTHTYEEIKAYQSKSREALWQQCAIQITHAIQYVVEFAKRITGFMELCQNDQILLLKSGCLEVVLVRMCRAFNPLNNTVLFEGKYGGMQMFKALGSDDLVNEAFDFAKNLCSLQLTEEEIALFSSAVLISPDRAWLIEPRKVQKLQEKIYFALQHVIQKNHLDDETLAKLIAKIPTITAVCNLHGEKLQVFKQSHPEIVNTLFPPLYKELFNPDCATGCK
Sequence of human Retinoic Acid Receptor gamma (RARg), RARG (gene 5916) (P13631 whole entry, looked up, the tested form may be a part): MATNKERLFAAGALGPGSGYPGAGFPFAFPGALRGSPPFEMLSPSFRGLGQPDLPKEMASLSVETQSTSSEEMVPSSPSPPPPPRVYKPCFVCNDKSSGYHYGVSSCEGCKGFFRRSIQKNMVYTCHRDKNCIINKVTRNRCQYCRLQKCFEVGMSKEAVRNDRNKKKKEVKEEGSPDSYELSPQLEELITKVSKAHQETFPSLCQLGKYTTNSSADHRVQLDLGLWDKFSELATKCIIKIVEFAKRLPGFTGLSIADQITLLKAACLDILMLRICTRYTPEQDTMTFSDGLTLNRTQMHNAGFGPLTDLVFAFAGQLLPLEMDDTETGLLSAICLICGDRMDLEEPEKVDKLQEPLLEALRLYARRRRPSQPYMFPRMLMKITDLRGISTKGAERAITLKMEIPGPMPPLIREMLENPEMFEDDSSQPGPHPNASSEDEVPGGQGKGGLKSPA
Sequence of Retinoic acid receptor RXR-alpha (Homo sapiens) (P19793 whole entry, looked up, the tested form may be a part): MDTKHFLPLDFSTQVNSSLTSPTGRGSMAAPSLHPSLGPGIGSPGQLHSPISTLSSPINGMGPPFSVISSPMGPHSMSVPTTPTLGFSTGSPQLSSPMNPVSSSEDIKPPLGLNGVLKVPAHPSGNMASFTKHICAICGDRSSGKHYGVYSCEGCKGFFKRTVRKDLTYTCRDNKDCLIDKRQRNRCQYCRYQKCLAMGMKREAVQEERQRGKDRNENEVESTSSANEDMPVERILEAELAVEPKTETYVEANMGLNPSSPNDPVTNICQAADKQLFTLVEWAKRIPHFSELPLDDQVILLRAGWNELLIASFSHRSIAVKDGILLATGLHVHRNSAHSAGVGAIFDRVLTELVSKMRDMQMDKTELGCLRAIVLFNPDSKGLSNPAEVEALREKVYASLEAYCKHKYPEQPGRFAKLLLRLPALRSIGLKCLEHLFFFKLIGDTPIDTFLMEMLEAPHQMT

As for `N#CC(Br)(Br)C(N)=O`, the molecule was called inactive in [1], in [2], in [3], in [4], in assay [5] and in assay [6]. In addition, the molecule was classed as inactive in assay [7], in assay [8], in assay [10], in assay [11], in [12] and in assay [13]. Also, the result in [14], in assay [15], in assay [16] and in assay [17] was inactive. In addition, the AC50 in assay [9] is 10 µM (active).
Take `CN(C)[C@@H]1C(=O)C(C(N)=O)=C(O)[C@@]2(O)C(=O)C3=C(O)c4c(O)cccc4[C@@](C)(O)[C@H]3C[C@@H]12`: the call in assay [18], in [2], in assay [5], in assay [19], in assay [6] and in assay [10] was inactive. Also, the result in assay [11], in [12], in assay [13], in assay [14], in assay [15] and in assay [16] was inactive. For the same molecule, in assay [17], the result was inactive.
For the molecule `CC(C)(C)OOC(=O)c1ccccc1`, the outcome in assay [18], in assay [2], in assay [20], in assay [11], in assay [12] and in assay [13] was inactive. The result in [14], in assay [15], in [16] and in assay [17] was inactive.
Regarding `Clc1ccc(C(c2ccc(Cl)cc2)C(Cl)Cl)cc1`, the outcome in assay [18], in [19], in assay [10] and in assay [12] was inactive. The AC50 was 37.9 µM (active) in assay [2]; 7.96 µM (active) in [6]; 33.4 µM (active) in assay [9]; 29.7 µM (active) in assay [11]; 13.9 µM (active) in [13]; 10.2 µM (active) in [14]. For the same molecule, the AC50 in [15] is 14.4 µM (active); in assay [16] it was 15 µM (active); in assay [17], 35.2 µM (active).
In the case of `Cc1ccc(N)cc1`, the result in assay [18], in assay [2], in [8], in assay [9], in [10] and in assay [11] was inactive. Further, the outcome in [12], in assay [13], in assay [14], in assay [15], in assay [16] and in assay [17] was inactive.

Usually AC50 stands for the concentration giving half of the maximal activity seen.

These data come from PubChem BioAssay (EPA / NIEHS).
